Results filed as inconclusive are left out. Activity calls are given as the source filed them. Unless noted, calls follow the shape of the full dose curve.

Among the data in PubChem BioAssay (Tox21) are Potency values, retold here.

In experiment [1] the target is Vitamin D3 receptor (Homo sapiens) (UniProt P11473). Briefly: qHTS assay to identify small molecule antagonists of the vitamin D receptor (VDR) signaling pathway (AID 743223; active = well fitted inhibition curve with a large enough effect in the signal ratio in the repeat runs, not every such curve was filed as active; the % refers to the signal ratio). The method in brief:
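Inhibition of agonist-driven VDR signalling is scored in VDR-bla cells: 3 nM final 1alpha,25-dihydroxyvitamin D3 plus compound, 16 h at 37C, then beta-lactamase detection by FRET substrate fluorescence after 2 h.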
A general note: In qHTS, concentration-response curves come from the screen itself.

The nature of experiment [2]: qHTS assay to identify small molecule agonists of the vitamin D receptor (VDR) signaling pathway - cell viability counter screen (AID 743224; active = well fitted curve in the direction sought with a large enough effect in the repeat runs; an effect the other way counts as inactive or inconclusive; also: nearly all actives have a fitted effect of over 50% in size; also: potency is read from the fitted curve at half-maximal effect). The procedure, abridged:
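Viability is measured in the same wells as the VDR-bla reporter assay: after 16 h compound treatment and 2 h substrate loading, CellTiter-Glo is added and luminescence read 30 min later.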

Experiment [3] can be described thus: qHTS assay to identify small molecule antagonists of the vitamin D receptor (VDR) signaling pathway - cell viability counter screen (AID 743225; active = well fitted curve in the direction sought with a large enough effect in the repeat runs; an effect the other way counts as inactive or inconclusive; also: nearly all actives have a fitted effect of over 50% in size). The method in brief:
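Compounds were pinned onto VDR-bla HEK 293T cells together with 1-alpha,25-dihydroxyvitamin D3 at 3 nM final. After 16 h at 37C and 5% CO2 plus the reporter readout, cell viability was measured by CellTiter-Glo luminescence (30 min, room temperature).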

Experiment [4] is described as follows: qHTS assay to identify small molecule agonists of the NFkB signaling pathway - cell viability counter screen (AID 1159515). Also: series mostly up to about 61 µM; nearly all actives have a fitted effect of over 55% in size. The method in brief: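 Multiplexed viability readout: after the 5 hr compound exposure and 1.5 hr FRET substrate step, CellTiter-Glo reagent went into the same NFkB-bla ME-180 wells; ATP luminescence was measured after 30 min at room temperature.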

Experiment [5] in a line: qHTS assay to identify small molecule agonists of the endoplasmic reticulum stress response signaling pathway (AID 1159516; active = well fitted activation curve with a large enough effect in the signal ratio in the repeat runs, not every such curve was filed as active; the % refers to the signal ratio). The method in brief:
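Tox21 10K library screened in quantitative HTS format on ESRE-bla HeLa cells, a beta-lactamase reporter under ER stress response element control; 5 hr treatment, FRET read.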

The nature of experiment [6]: qHTS assay to identify small molecule agonists of the endoplasmic reticulum stress response signaling pathway - cell viability counter screen (AID 1159517). Also: series mostly up to about 61 µM; nearly all actives have a fitted effect of over 50% in size. The method in brief:
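ESRE-bla HeLa cells, 1,500 per well, seeded overnight then treated with compounds for 5 hr at 37 C. After the beta-lactamase read, viability in the same wells is measured by CellTiter-Glo luminescence after 30 min at room temperature.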

The target of experiment [7] is Nuclear receptor ROR-gamma (Homo sapiens) (UniProt P51449). Briefly: qHTS assay to identify small molecule antagonists of the retinoid-related orphan receptor gamma (ROR-gamma) signaling pathway (AID 1159521; active = well fitted curve in the direction sought with a large enough effect in the repeat runs; an effect the other way counts as inactive or inconclusive; also: nearly all actives have a fitted effect of over 50% in size; also: potency is read from the fitted curve at half-maximal effect). The procedure, abridged:
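Test compounds were applied to Tet-on RORγ CHO cells 2 h ahead of doxycycline hyclate (1 uM final). Luciferase reporter activity was quantified by luminescence after 16 h at 37 C and 5% CO2.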

A short description of experiment [8]: qHTS assay to identify small molecule agonists of the AP-1 signaling pathway - cell viability counter screen (AID 1159525). Also: nearly all actives have a fitted effect of over 55% in size. The method in brief: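 AP-1-bla ME-180 cells in Opti-MEM with 0.5% dialyzed FBS, compound exposure 5 h at 37 C in 15-point titration. Viability read in the same wells as ATP content by CellTiter-Glo luminescence, normalised to tetra-n-octylammonium bromide and DMSO controls.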

The nature of experiment [9]: qHTS assay to identify small molecule agonists of the peroxisome proliferator-activated receptor delta (PPARd) signaling pathway - cell viability counter screen (AID 743211; active = well fitted curve in the direction sought with a large enough effect in the repeat runs; an effect the other way counts as inactive or inconclusive; also: nearly all actives have a fitted effect of over 55% in size). The procedure, abridged:
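In the same wells used for beta-lactamase reporter measurement, cytotoxicity is scored by CellTiter-Glo. HEK293H PPARd-bla cells receive compound for 17 h at 37C following a 5 h settling period.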

Experiment [10] addresses Peroxisome proliferator-activated receptor delta (Homo sapiens) (UniProt Q03181). Put plainly: qHTS assay to identify small molecule agonists of the peroxisome proliferator-activated receptor delta (PPARd) signaling pathway (AID 743212). The method in brief: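 GeneBLAzer UAS-bla HEK293H cells carrying a PPARδ construct were exposed to compounds at 37 °C. Beta-lactamase activity was read by FRET fluorescence after 2 h at room temperature with LiveBLAzer B/G substrate.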

For experiment [11] the target is unchanged. Briefly: qHTS assay to identify small molecule antagonists of the peroxisome proliferator-activated receptor delta (PPARd) signaling pathway (AID 743215; active = well fitted inhibition curve with a large enough effect in the signal ratio in the repeat runs, not every such curve was filed as active; the % refers to the signal ratio;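 also: cells stimulated with agonist L165041 at 300 nM final during compound exposure; series mostly up to about 62 µM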). The procedure, abridged:
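Inhibition of L165041-driven (300 nM final) PPARd signaling is scored in HEK293H UAS-bla cells. Exposure lasts 17 h at 37 C; beta-lactamase activity is then read by FRET substrate fluorescence after 2 h at room temperature.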

Experiment [12] in a line: qHTS assay to identify small molecule agonists of the farnesoid-X-receptor (FXR) signaling pathway - cell viability counter screen (AID 743218; active = well fitted curve in the direction sought with a large enough effect in the repeat runs; an effect the other way counts as inactive or inconclusive; also: nearly all actives have a fitted effect of over 45% in size). The method in brief: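 Cytotoxicity counter-screen run in parallel, same wells: FXR-UAS-bla HEK 293T cells dosed 16 h at 37 C, viability read by CellTiter-Glo luminescence after 30 min at room temperature.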
The nature of experiment [13]: qHTS assay to identify small molecule antagonists of the farnesoid-X-receptor (FXR) signaling pathway - cell viability counter screen (AID 743221; active = well fitted cell-killing curve with a large enough effect in the repeat runs, not every such curve was filed as active; also: nearly all actives have a fitted effect of over 50% in size). The procedure, abridged: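 Here viability was scored by luminescence after CellTiter-Glo addition to wells already read for beta-lactamase. Prior treatment: compound plus CDCA (50 uM final), 16 h, 37 C, HEK 293T FXR-bla cells.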

The nature of experiment [14]: qHTS assay to identify small molecule agonists of the AP-1 signaling pathway (AID 1159526).
The target in experiment [15] is Vitamin D3 receptor (Homo sapiens) (UniProt P11473). Briefly: qHTS assay to identify small molecule agonists of the vitamin D receptor (VDR) signaling pathway (AID 743222). The procedure, abridged: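 Quantitative HTS agonist-mode screen: compounds in DMSO were pin-transferred onto VDR-bla cells and incubated 16 h at 37C, 5% CO2. Reporter activity was detected with LiveBLAzer B/G FRET substrate after 2 h at room temperature.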

Experiment [16] can be described thus: qHTS assay to identify small molecule antagonists of the peroxisome proliferator-activated receptor delta (PPARd) signaling pathway - cell viability counter screen (AID 743213; active = well fitted curve in the direction sought with a large enough effect in the repeat runs; an effect the other way counts as inactive or inconclusive; also: nearly all actives have a fitted effect of over 50% in size). The procedure, abridged:
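CellTiter-Glo was added to PPARd-bla HEK293H wells following 17 h compound treatment in the presence of 300 nM L165041. Luminescence was recorded after 30 min at room temperature.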

A short description of experiment [17]: qHTS assay to identify small molecule antagonists of the retinoid-related orphan receptor gamma (ROR-gamma) signaling pathway - cell viability counter screen (AID 1159520; active = well fitted curve in the direction sought with a large enough effect in the repeat runs; an effect the other way counts as inactive or inconclusive; also: nearly all actives have a fitted effect of over 50% in size). The procedure, abridged:
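Tet-on ROR gamma CHO cells were given compounds for 2 hr, then doxycycline hyclate at 1 uM final, and incubated 16 hr at 37 C. Viability was measured as ATP content by CellTiter-Glo luminescence.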

The target in experiment [18] is Retinoic acid receptor RXR-alpha (Homo sapiens) (UniProt P19793). Put plainly: qHTS assay to identify small molecule agonists of the RXR signaling pathway (AID 1159527). Also: nearly all actives have a fitted effect of over 35% in size. The procedure, abridged:
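Using 9-cis retinoic acid as the reference agonist, chemicals were tested in HEK 293T cells […] for 16 hr; substrate loading lasted 2 hr at room temperature.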

Chain of Vitamin D3 receptor (Homo sapiens) (P11473 whole entry, looked up): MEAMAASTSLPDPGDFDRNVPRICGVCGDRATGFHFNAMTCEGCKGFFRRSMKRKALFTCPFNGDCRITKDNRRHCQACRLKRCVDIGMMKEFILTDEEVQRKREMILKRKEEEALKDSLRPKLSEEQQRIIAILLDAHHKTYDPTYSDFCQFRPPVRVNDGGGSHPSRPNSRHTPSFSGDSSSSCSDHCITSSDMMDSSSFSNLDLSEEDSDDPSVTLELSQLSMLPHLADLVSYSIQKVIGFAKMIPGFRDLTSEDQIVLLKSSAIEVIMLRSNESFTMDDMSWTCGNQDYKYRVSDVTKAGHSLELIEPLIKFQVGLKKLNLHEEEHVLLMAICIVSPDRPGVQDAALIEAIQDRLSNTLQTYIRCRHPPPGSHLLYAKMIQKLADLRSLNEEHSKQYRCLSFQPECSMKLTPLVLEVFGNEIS
Chain of Peroxisome proliferator-activated receptor delta (Homo sapiens) (Q03181 whole entry, looked up): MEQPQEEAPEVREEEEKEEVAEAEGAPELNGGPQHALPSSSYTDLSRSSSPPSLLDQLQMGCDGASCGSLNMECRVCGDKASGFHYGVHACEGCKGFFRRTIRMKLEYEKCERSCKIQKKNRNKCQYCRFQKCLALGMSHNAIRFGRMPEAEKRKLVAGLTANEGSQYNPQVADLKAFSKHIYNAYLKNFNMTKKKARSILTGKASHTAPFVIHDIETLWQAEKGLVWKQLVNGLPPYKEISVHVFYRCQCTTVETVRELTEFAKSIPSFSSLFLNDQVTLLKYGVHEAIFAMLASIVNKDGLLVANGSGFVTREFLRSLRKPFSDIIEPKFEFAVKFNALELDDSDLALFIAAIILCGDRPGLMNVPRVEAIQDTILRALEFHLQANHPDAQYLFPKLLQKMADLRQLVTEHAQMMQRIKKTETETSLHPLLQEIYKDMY
Chain of Retinoic acid receptor RXR-alpha (Homo sapiens) (P19793 whole entry, looked up): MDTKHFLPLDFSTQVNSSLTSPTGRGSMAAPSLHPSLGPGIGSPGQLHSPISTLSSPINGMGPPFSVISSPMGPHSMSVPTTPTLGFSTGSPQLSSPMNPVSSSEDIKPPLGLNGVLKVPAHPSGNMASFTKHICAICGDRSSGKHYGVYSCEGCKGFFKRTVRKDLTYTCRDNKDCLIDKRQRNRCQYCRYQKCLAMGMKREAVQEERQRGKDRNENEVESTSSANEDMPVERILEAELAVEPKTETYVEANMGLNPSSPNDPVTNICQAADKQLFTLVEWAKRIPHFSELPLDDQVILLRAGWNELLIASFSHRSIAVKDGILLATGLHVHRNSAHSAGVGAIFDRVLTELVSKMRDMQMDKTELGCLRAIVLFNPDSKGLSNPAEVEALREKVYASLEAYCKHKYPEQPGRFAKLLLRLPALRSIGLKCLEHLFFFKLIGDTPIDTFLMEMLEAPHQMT

As for `ClC1=C(Cl)[C@]2(Cl)[C@@H]3[C@H]4C[C@H]([C@@H]5O[C@H]45)[C@@H]3[C@@]1(Cl)C2(Cl)Cl`, the Potency entry in experiment [1], in experiment [3], in experiment [4], in experiment [5], in experiment [6] and in [8] was “inactive” each time. In addition, the results for the Potency in experiment [2] and in [7] were 43.6 µM (active) and 27.3 µM (active), respectively.
With `Clc1ccc(C2(Cn3cncn3)OCCO2)c(Cl)c1`, the Potency entry in [9], in experiment [10], in [11], in [12], in experiment [13] and in [3] was “inactive” throughout. Moreover, the Potency result in [4], in experiment [5], in experiment [6], in [7], in [8] and in [14] was “inactive” throughout.
Consider `N#Cc1c[nH]cc1-c1cccc2c1OC(F)(F)O2`, for which the Potency result in experiment [10], in experiment [12], in [13], in [15], in experiment [4] and in experiment [5] was “inactive” in each case. Also, the Potency entry in experiment [6], in experiment [8] and in [14] was “inactive” throughout.
On to `Nc1nc(N)nc(Cl)n1`, for which the Potency entry in experiment [9], in experiment [16], in experiment [12], in experiment [13], in [2] and in experiment [3] was “inactive” in each case. Further, the Potency entry in experiment [4], in [5], in experiment [17], in experiment [8] and in [14] was “inactive” in each case.
Take `CCCCC(CC)COC(=O)OOC(C)(C)C` (configuration not stated): the Potency entry in [9], in experiment [10], in experiment [16], in experiment [11], in experiment [13] and in experiment [15] was “inactive” in each case. In addition, the Potency result in experiment [2], in experiment [3], in experiment [4], in experiment [5], in experiment [17] and in experiment [8] was “inactive” throughout. For the same compound, the Potency entry in experiment [14] was “inactive”.
Turning to `CN/C(=N\[N+](=O)[O-])NCc1cnc(Cl)s1`, the Potency result in experiment [9], in experiment [12], in experiment [13], in experiment [15], in experiment [1] and in [2] was “inactive” in each case. The Potency result in experiment [3], in [4], in experiment [5], in [17], in experiment [7] and in experiment [8] was “inactive” in each case. For the same compound, the Potency result in experiment [14] and in experiment [18] was “inactive” each time.
